Inhibition data for 98 molecules are collected here from PubChem BioAssay AID778 (Sanford-Burnham Center for Chemical Genomics, 2007).

Molecules are shown by their SMILES. Hit rate of the full screen: of about 96,000 compounds, about 20,000 (21%) were called active. These entries were drawn from the full list. Unmarked numbers belong to inactive results.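 The calls were made as follows: active = CYP2C19 inhibition above a set limit at 5 µM in the primary screen (cut at about 50% in these data); inactive = the rest.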

In the experiment the target is Cytochrome P450 2C19 (Homo sapiens) (UniProt P33261). In words: blockers of cytochrome P450 2C19 activity – biochemical, luminescence, ADME assay, primary screen (AID 778).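 Also: plate controls were negative control wells for no effect and 2.5 mM tranylcypromine positive control for full effect.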 Conditions: CYP2C19 Supersomes, luciferin-H EGE luminescence, 30 min; at 5 µM; stronger effect = higher value.
Cytochrome P450 2C19 (Homo sapiens), sequence (P33261 whole entry, looked up): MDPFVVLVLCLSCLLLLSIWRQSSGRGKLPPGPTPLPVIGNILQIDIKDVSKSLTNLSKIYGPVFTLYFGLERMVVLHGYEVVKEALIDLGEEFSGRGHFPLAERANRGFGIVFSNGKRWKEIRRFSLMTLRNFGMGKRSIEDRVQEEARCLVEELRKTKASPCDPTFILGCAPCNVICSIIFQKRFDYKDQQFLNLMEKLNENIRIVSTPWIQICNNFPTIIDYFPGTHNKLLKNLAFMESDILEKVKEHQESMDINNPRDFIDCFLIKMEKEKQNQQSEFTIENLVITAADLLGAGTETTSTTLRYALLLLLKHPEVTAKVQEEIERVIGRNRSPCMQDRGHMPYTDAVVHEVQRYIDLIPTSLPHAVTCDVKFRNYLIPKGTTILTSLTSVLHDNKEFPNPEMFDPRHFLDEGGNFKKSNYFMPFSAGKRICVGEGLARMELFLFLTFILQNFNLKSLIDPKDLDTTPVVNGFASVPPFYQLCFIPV
As to `c1coc(-c2nc3nc4ccccc4n3nc2-c2ccco2)c1`, the inhibition was -23.4%.

Regarding `C/C(=C\C(=O)c1ccc(Br)cc1)N1CCCCC1`, the inhibition is 7.2%.

Turning to `CCC12CN3CC(CC)(CN(C1)C31C(=O)N(C)c3ccc(C)cc31)C2=O` (stereo not drawn), the inhibition is 15.6%.

In the case of `O=[n+]1c2c(n([O-])c3cc(Br)ccc31)CCC2`, the inhibition was 21%.

As to `COc1ccc(NS(=O)(=O)c2ccc(NC(C)=O)cc2)cc1OC`, the inhibition was 43.3%.

`C1=C(N2CCOCC2)/C(=C/c2nc3ccccc3[nH]2)CC1`: the inhibition was 20.6%.

`CC(C)c1nc2ccc(C(=O)O)cc2[nH]1`: the inhibition was 12.1%.

Consider `COCc1cc(C)nc2sc3c(=O)n(-c4cccc5ccccc45)nnc3c12`, for which the inhibition was 24.5%.

With `COCc1[nH]nc2c1C(C1C=CCCC1)C(C#N)=C(N)O2` (stereo not drawn), the inhibition was 17.2%.

Consider `COc1ccc(CCN(Cc2cc3cccc(C)c3[nH]c2=O)C(=O)N2CCCC2)cc1OC`, for which the inhibition is 15.5%.

`COc1ccc(C(C(O)C(=O)c2c[nH]c3ccccc23)N2CCN(c3ccccc3)CC2)cc1` (stereo not drawn): the inhibition is 28.5%.

For the molecule `Cc1nnc(SCC(N)=O)n1CC1CCCO1` (stereo not drawn), the inhibition is 8%.

For the molecule `COC(=O)c1cc(OC)c(OC)cc1NC(=O)CSc1ccc(C)cc1`, the inhibition was 29.5%.

With `CCOC(=O)c1c(-c2ccccc2)csc1NC(=S)NC(=O)c1ccccc1`, the inhibition is -8.6%.

As to `O=C(COC(=O)c1ccc2c(c1)OCCO2)NCc1ccccc1`, the inhibition is 6.9%.

Take `CC(=O)Nc1ccc(NS(=O)(=O)c2cc(C)sc2C)cc1`: the inhibition is 93.5% (active).

As for `COc1ccc(-c2nnn(Cc3nc(N)nc(N4CCCCC4)n3)n2)cc1`, the inhibition is 65.2% (active).

With `CCCc1[nH]nc2c1C(c1ccc(Br)s1)C(C#N)=C(N)O2` (stereo not drawn), the inhibition is 34.4%.

Turning to `Cc1ccc(C2CC(c3cccc(Br)c3)n3nc(N)nc3N2)cc1` (stereo not drawn), the inhibition is 21.7%.

In the case of `Nc1nc(Br)c2ccccc2c1-c1ccc(F)cc1`, the inhibition was 18.7%.

With `CCOc1cc(NC(=O)c2ccco2)c(OCC)cc1NC(=O)COc1ccccc1`, the inhibition is 24.6%.

Take `Cc1ccc(S(=O)(=O)NCC(=O)OCC(=O)N2CCc3ccccc32)cc1`: the inhibition is -3.8%.

Regarding `Cc1ccccc1N/N=C/c1ccc(N2CCOCC2)cc1`, the inhibition was 23.7%.

As to `CC(C)C(NC(=O)c1ccc(Cl)cc1)C(=O)O` (stereo not drawn), the inhibition is -19.4%.

For the molecule `O=C(NCCc1ccco1)c1nn(Cc2ccccc2)c(=O)c2ccccc12`, the inhibition is -8.3%.

For the molecule `O=C1CC(NNc2ccccc2)C(=O)N1c1cccc(Cl)c1` (stereo not drawn), the inhibition is 18.7%.

Turning to `O=C(CCS(=O)(=O)c1cccc2nonc12)NCCc1ccccc1Cl`, the inhibition was 75% (active).

Regarding `CC(C)Cn1c(CN(Cc2ccccc2)Cc2ccccc2)nc2c1c(=O)n(C)c(=O)n2C`, the inhibition is 17.7%.

Regarding `CC(C)c1ccc(/C=C/C(=O)NNC(=O)c2cccnc2)cc1`, the inhibition was 1.1%.

With `OC(COc1cccc(OCC(O)CN2CCCC2)c1)CN1CCCC1` (stereo not drawn), the inhibition is 0.1%.

With `COc1ccc(C2C(C(=O)Nc3ccccc3OC)=C(C)Nc3nnnn32)c(OC)c1` (stereo not drawn), the inhibition is 32.5%.

As to `CN(C)c1ccc(NC(=S)N(CCc2ccccc2)C2CC(=O)N(c3c(Cl)cccc3Cl)C2=O)cc1` (stereo not drawn), the inhibition is 13.4%.

Consider `CCN(CC)CCn1c(=S)[nH]c2ncccc2c1=O`, for which the inhibition is -16.9%.

For the molecule `CC1CCN(C(=O)Cn2cc(C(=O)c3ccco3)c3ccccc32)CC1`, the inhibition was 17.1%.

As for `O=C(Nc1ccccc1[N+](=O)[O-])C1C(c2ccccc2)=C1c1ccccc1`, the inhibition was 18.5%.

Consider `Cc1nc2c(-c3ccc(F)cc3)c(C)nn2c(C)c1CCC(=O)N1CCN(c2ccccn2)CC1`, for which the inhibition was 54.1% (active).

On to `Fc1ccc2[nH]c3c(N4CCN(Cc5ccc6c(c5)OCO6)CC4)ncnc3c2c1`, for which the inhibition was 61.2% (active).

As to `Cc1ccc2nc(Nc3ccccc3O)nc(-c3ccccc3)c2c1`, the inhibition was 10.3%.

Consider `CN(C)/C=C1/C(=O)Nc2ccccc21`, for which the inhibition was -9.6%.

In the case of `CCOC(=O)C(Sc1ncc(C#N)c(N)n1)C(C)C` (stereo not drawn), the inhibition is 52.1% (active).

`c1cncc(-c2nnc3n2C2(CCCCC2)Cc2ccccc2-3)c1`: the inhibition is 3%.

`COc1ccc(C)cc1NC(=O)CCC(=O)Nc1nnc(C(F)(F)F)s1`: the inhibition is -1.8%.

With `COc1ccc2c(c1)SC(C)CC2=O` (stereo not drawn), the inhibition is 79.6% (active).

In the case of `COc1ccc(OC)c(-n2cc3c(=O)n(C)c(=O)n(C)c3c2)c1`, the inhibition was 38.6%.

As to `N#Cc1ccc(Oc2cc(C(F)(F)F)nc(-c3ccccn3)n2)cc1`, the inhibition was 6.7%.

As for `c1csc(CN2CCN(Cc3cccs3)C2c2cccs2)c1`, the inhibition was 16.8%.

Take `Cc1nc(SCC(=O)Nc2cc(C)on2)c2c(C)c(C)sc2n1`: the inhibition was 9.2%.

On to `Cc1ccc(C)c(NC(=O)c2ccc(OC(=O)c3ccco3)cc2)c1`, for which the inhibition was 4.9%.

Consider `Cc1c(C(=O)N2CCOCC2)[nH]c2ccc(OCc3ccccc3)cc12`, for which the inhibition was 43.3%.

In the case of `CCC(C)n1c(-c2cc(OC)c(OC)c(OC)c2)nc2nc3ccccc3nc21` (stereo not drawn), the inhibition is 92.6% (active).

For `COC(=O)Nc1c(C)n(C)n(-c2ccccc2)c1=O`, the inhibition is -13.8%.

On to `CC(=O)N(CC1CCCO1)C1(C(=O)NC2CCCC2)CCCCC1` (stereo not drawn), for which the inhibition is 3.8%.

For the molecule `CCOC(=O)c1c(NC(=S)NC(=O)c2ccco2)sc2c1CCCC2`, the inhibition is -3.4%.

Turning to `CC(C)C[C@H](NC(=O)NCCc1ccc(Cl)cc1)C(=O)O`, the inhibition was 2.7%.

Take `CCC(=O)Nc1ccccc1C(=O)N1CCN(Cc2ccccc2)CC1`: the inhibition is 65% (active).

Take `N/C(=N\c1nc2ccccc2o1)NC(=O)C(Cc1ccccc1)N1C(=O)c2ccccc2C1=O` (stereo not drawn): the inhibition was 35.9%.

Take `Cc1ccc(S(=O)(=O)Nc2ccc3ncccc3c2)cc1`: the inhibition was 89.8% (active).

On to `O=C(CSc1nc2cc3c(cc2c(=O)n1CCC1=CCCCC1)OCO3)NCc1ccco1`, for which the inhibition is 7.2%.

`Cc1c(C(=O)Nc2ccccc2Cl)oc2ccc(S(=O)(=O)N3CCC4(CC3)OCCO4)cc12`: the inhibition was 7.5%.

As to `COc1ccc(OCCCC(=O)Nc2nnc(C3CCCO3)s2)cc1` (stereo not drawn), the inhibition was 34.1%.

As for `CC(C)COC(=O)C1C2C=CC3(CN(C(C)c4ccc(Br)cc4)C(=O)C13)O2` (stereo not drawn), the inhibition is 31%.

Regarding `CCOC(=O)C1=C(CC)Nc2ccccc2N=C1NC(=O)c1cccc(S(=O)(=O)N2CCCC2)c1`, the inhibition is 54.2% (active).

Take `CCCCOc1ccc(C(=O)NCc2ccncc2)cc1`: the inhibition is 76.1% (active).

For `CCC(=O)N1CCc2cc(S(=O)(=O)NC(C(=O)N3CCc4ccccc4C3)C(C)C)ccc21` (stereo not drawn), the inhibition was 4.8%.

With `O=C(O)C1CCCCC1C(=O)Nc1ccc(Cl)cc1` (stereo not drawn), the inhibition was 29.9%.

On to `COc1cccc(-c2nc(S(=O)(=O)c3ccccc3)c(N3CCOCC3)o2)c1`, for which the inhibition was 27.7%.

Turning to `O=C(CSCc1ccc([N+](=O)[O-])cc1)Nc1cccc(C(=O)Nc2ccccc2C(=O)O)c1`, the inhibition is 14.5%.

In the case of `COc1ccc(C)cc1S(=O)(=O)NC1CCCCC1`, the inhibition is 15%.

On to `COc1ccccc1C1C2=C(COC2=O)Nc2cc3c(cc21)OCO3` (stereo not drawn), for which the inhibition is 91.7% (active).

As for `c1ccc(COc2ccccc2CNCc2cccnc2)cc1`, the inhibition is 59.4% (active).

In the case of `CC(C)n1c(SCC(=O)Nc2ccccc2N2CCCCC2)nc2c1c(=O)n(C)c(=O)n2C`, the inhibition is 40.4%.

On to `Cc1ccc(-c2nc(COC(=O)c3c(C)noc3C)cs2)cc1`, for which the inhibition was 54% (active).

Consider `Cc1ccc(S(=O)(=O)N2C3C=CC(C3)C2C(=O)O)cc1` (stereo not drawn), for which the inhibition is 10.3%.

For the molecule `Cc1ccc(NC(=O)c2cc(-c3ccc(C)o3)nc3ccccc23)nc1`, the inhibition was -3.9%.

For the molecule `COc1ccccc1OCCOc1ccc(/C=N/n2cnnc2)cc1`, the inhibition was 38.5%.

As to `Cc1cccc(N2CCN(S(=O)(=O)c3ccc4[nH]c(=O)c(=O)[nH]c4c3)CC2C)c1` (stereo not drawn), the inhibition was 19.7%.

Turning to `Cc1ccc(C)c(S(=O)(=O)N2CC(=O)Nc3ccccc32)c1`, the inhibition was 32.8%.

As to `CCOC(=O)c1nn(-c2cccc(C)c2)cc1C(=O)c1ccccc1`, the inhibition is 75.3% (active).

Regarding `CC(O)CN(Cc1ccc(Cl)cc1)CC(C)O` (stereo not drawn), the inhibition is -2.3%.

`Cc1cc(C)cc(NS(=O)(=O)c2ccc(Oc3ncc(C(F)(F)F)cc3Cl)cc2)c1`: the inhibition was 9.5%.

For `Cc1cc(N/C=C\C(=O)c2ccc(Cl)c(Cl)c2)no1`, the inhibition is 40.4%.

On to `CCOC(=O)N1CCC(NC(=O)CCc2cn(C)c3ccccc23)CC1`, for which the inhibition was 15.5%.

Take `Fc1ccccc1C(c1nnnn1Cc1ccc2c(c1)OCO2)N1CCN(Cc2ccccc2)CC1` (stereo not drawn): the inhibition is 62.9% (active).

Regarding `Cc1nc2ccc(S(=O)(=O)NCC(=O)NCCN3CCCCC3C)cc2s1` (stereo not drawn), the inhibition is 5.2%.

As to `CC1=C(C)CC(C(=O)NNC(=O)c2ccccc2O)C(C(=O)O)C1` (stereo not drawn), the inhibition is -7.2%.

`CCCc1nnc(NC(=O)c2cccs2)s1`: the inhibition is 7.8%.

Consider `O=C(CS(=O)(=O)Cc1ccccc1)NCC1CCCO1` (stereo not drawn), for which the inhibition was -6.7%.

Turning to `CCOc1cc2[nH]c(=O)n(CCC(=O)NCc3ccc(OC)cc3)c(=O)c2cc1OCC`, the inhibition is -6%.

For the molecule `Cc1noc(C)c1C(=O)N1CCOCC1`, the inhibition was -2.1%.

In the case of `O=C(Nc1nn(Cc2ccccc2F)cc1Br)c1cccs1`, the inhibition is 57.4% (active).

With `O=C(CN1C(=O)CSc2ncccc21)N1CCOCC1`, the inhibition is 13%.

As for `CC1Cc2ccccc2N1CC(=O)Nc1ccc2c(c1)OC(F)(F)O2` (stereo not drawn), the inhibition was 97.3% (active).

With `COc1cc(Cl)c(C)cc1NC(=O)CSc1nnc(-c2cccnc2)n1Cc1ccco1`, the inhibition is 60.5% (active).

In the case of `CC(=O)c1cccc(S(=O)(=O)N2CCC(n3nnc4cc(F)ccc43)CC2)c1`, the inhibition is 43.1%.

In the case of `Cc1cccc(N2CCN(C(=O)C3CCN(S(=O)(=O)c4cnc[nH]4)CC3)CC2)c1C`, the inhibition is 7.9%.

`O=C(c1cc2c(s1)CCC2)N1CCN(c2ccccc2)CC1`: the inhibition was 48.8%.

For the molecule `CCOC(=O)CSc1nc2c(c(=O)n(C)c(=O)n2C)n1Cc1ccccc1F`, the inhibition was 63.1% (active).

As for `Oc1c(C(c2cccs2)N2CCN(c3ccc(F)cc3)CC2)sc2ncnn12` (stereo not drawn), the inhibition is 87.6% (active).

For orientation: inhibition means the drop in the measured response relative to a control, in per cent.
